# Data reported in PubChem BioAssay (NCATS).
# Results filed as inconclusive are left out. Where a call stands in place of a potency, no number is given. Unmarked numbers belong to inactive results. Calls of active or inactive are those of the source. The call rests on the fitted dose curve; in most records, active means well fitted curve in the direction sought with a large enough effect; inconclusive means small, poorly fitted or top-dose-only effect, or another doubt; inactive means no such curve, though single readings can be large; an effect the other way counts as inactive or inconclusive.
# Tests used:
# [1] = Tertiary RLuc qRT-PCR qHTS assay for Zika virus inhibitors (AID 1347169); further: top concentration of the series differs between compounds; nearly all actives have a fitted effect of over 55% in size
# Outline: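 Vero cells (1,000 per well) plated overnight at 37 degrees C, treated with compound in DMSO, then infected with recombinant ZIKV-RLuc (Cambodian) at MOI 1-2 for 48-72 hrs. Live-cell Renilla luciferase substrate added; luminescence read after 1-1.5 hrs.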
# [2] = qHTS to identify inhibitors of the type 1 interferon - major histocompatibility complex class I in skeletal muscle: primary screen against the NCATS Pharmaceutical Collection (AID 1347407);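 further: luminescence of HiBiT knocked into endogenous HLA-B as interferon-induced MHC class I level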
# Outline: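 Immortalized human myoblasts (C25cl48) with HiBiT knocked into endogenous HLA-B*08:01 were stimulated with 4 ng/ml IFN-beta and treated with compounds (8-point, 1:5, top 46 uM final) for 24 h at 37 C; HiBiT lytic luminescence read.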
# [3] = biological target: Protein phosphatase 1D (Homo sapiens) (UniProt O15297); experiment: RapidFire Mass Spectrometry qHTS Assay for Modulators of WT P53-Induced Phosphatase 1 (WIP1) (AID 1347424);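 further: amount of dephosphorylated VEPPL-S-QETFS peptide product formed by WIP1; series mostly up to about 63 µM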
# Outline: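 RapidFire mass spectrometry measured dephosphorylated peptide after 5 min room-temperature reaction of 2 uM VEPPL-pS-QETFS with 10 nM WIP1 (50 mM Tris-HCl pH 7.5, 30 mM MgCl2, 0.1 mM EGTA, BSA), following 1 hr compound preincubation; 1 uM isotope-labelled product standard.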
# [4] = biological target: Protein phosphatase 1D (Homo sapiens) (UniProt O15297); experiment: Rhodamine-PBP qHTS Assay for Modulators of WT P53-Induced Phosphatase 1 (WIP1) (AID 1347425)
# Outline: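 The read-out is the change in Rhodamine-PBP fluorescence (f1 - f0, ex 525/em 598 nm) as Pi is released, read each minute for 11 min. Final reaction: 5 nM WIP1, 10 uM phosphopeptide VEPPL-pS-QETFS, 10 uM Rh-PBP, 50 mM Tris-HCl pH 7.5, 30 mM MgCl2. Compound was preincubated with enzyme for 1 hour at room temperature.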
# [5] = Primary qHTS for inhibitors of La Crosse Virus (LACV) - induced cell death in SH-SY5Y cells (AID 1508616);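 further: top concentration of the series differs between compounds; higher means more rescue of cells from virus-induced death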
# Outline: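 SH-SY5Y, 6000 cells/well; cpd via pin tool in DMSO; LACV 0.01 MOI; 6 d 37C 5% CO2; ATPLite, 5 min RT; luminescence normalized to ±virus DMSO controls.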
# [6] = biological target: Calcium and integrin-binding protein 1 (Homo sapiens) (UniProt Q99828); experiment: Primary qHTS for Identification of Calcium Integrin Binding Protein 1 (CIB1) Competitor (AID 1508620);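 further: GST tagged CIB1 binding a fluorescein labelled alphaIIb integrin peptide tracer; top concentration of the series differs between compounds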
# Outline: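 CIB1-GST (1 uM final) and compound incubated 15 min at room temperature before adding FITC-alphaIIb peptide tracer (100 nM final). Competition for binding read by fluorescence polarization (ex 480, em 540) after another 15 min at room temperature.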
# [7] = qHTS to identify inhibitors of the type 1 interferon - major histocompatibility complex class I in skeletal muscle: primary screen against the NCATS Mechanism Interrogation Plate v5.0 (MIPE) Libary (AID 1347411); further: nearly all actives have a fitted effect of over 65% in size
# Outline: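 Seed engineered human myoblasts (HLA-B HiBit) in medium without dexamethasone containing 4 ng/ml IFN-beta; after 1 hr add compound titrations (top 46 uM final). Incubate 24 hrs at 37 C, lyse 10 min with HiBiT reagent, read luminescence.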
# Protein phosphatase 1D (Homo sapiens), sequence (O15297 whole entry, looked up): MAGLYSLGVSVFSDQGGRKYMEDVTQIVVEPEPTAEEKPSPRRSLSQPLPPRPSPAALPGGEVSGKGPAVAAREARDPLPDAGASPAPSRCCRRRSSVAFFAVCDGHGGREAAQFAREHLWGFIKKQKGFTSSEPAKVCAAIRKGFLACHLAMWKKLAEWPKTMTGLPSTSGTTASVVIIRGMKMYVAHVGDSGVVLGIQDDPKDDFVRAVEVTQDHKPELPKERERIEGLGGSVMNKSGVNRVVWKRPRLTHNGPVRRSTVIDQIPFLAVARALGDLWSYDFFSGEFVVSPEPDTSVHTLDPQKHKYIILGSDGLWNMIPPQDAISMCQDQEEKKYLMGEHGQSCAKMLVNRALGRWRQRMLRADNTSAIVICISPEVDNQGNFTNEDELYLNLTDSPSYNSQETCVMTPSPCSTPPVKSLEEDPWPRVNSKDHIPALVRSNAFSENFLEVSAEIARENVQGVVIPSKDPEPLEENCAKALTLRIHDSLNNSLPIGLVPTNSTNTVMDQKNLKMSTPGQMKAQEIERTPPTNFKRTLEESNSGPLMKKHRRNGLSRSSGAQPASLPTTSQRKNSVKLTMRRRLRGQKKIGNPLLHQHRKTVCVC
# Calcium and integrin-binding protein 1 (Homo sapiens), sequence (Q99828 whole entry, looked up): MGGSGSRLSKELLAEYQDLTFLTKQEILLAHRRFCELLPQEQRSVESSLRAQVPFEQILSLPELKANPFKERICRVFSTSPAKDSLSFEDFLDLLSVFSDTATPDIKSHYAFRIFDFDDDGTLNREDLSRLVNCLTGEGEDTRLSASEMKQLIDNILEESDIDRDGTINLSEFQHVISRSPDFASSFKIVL
smiles,measurement,setting,value
N[C@@H](Cc1cc(I)c(Oc2ccc(O)c(I)c2)c(I)c1)C(=O)O,"activity change, negative = inhibition",[1],35% [at 3.57 µM]
CC(=O)Oc1cccc2c1C(=O)c1c(OC(C)=O)cc(C(=O)O)cc1C2=O,outcome,[2],inactive
same,outcome,[3],inactive
same,outcome,[4],inactive
same,outcome,[5],inactive
CC1CC(OC(=O)C(O)c2ccccc2)CC(C)(C)C1 (stereo not drawn),Potency,[6],inactive
CCN(CC)CCOCCOC(=O)C(CC)(CC)c1ccccc1,Potency,[6],inactive
CC(C)Cc1ccc([C@@H](C)C(=O)NS(C)(=O)=O)cc1,Potency,[7],inactive
